# Results: ChEMBL document CHEMBL3988442, “University of Dundee, Small-Polar-MMV Screening Library” (2021)
# For some assays here: Potency and affinity values are given separately.
# How the values were obtained:
# Design in all cases: scale not given: direction of the effect not stated beside the values
# [1] = biological target: Protein translocase subunit SecA (Escherichia coli (strain K12)) (UniProt P10408); experiment: Assay to Identify E. coli SecA ATPase Inhibitors; type: functional; details: 30 µM
# [2] = biological target: T1, Ubiquitin-activating enzyme e1, putative (Leishmania donovani (strain BPK282A1)) (UniProt E9BSI1); experiment: Leishmania donovani Ubiquitin Activating Enzyme (LdE1); type: functional; details: 30 µM
# T1 sequence (whole entry): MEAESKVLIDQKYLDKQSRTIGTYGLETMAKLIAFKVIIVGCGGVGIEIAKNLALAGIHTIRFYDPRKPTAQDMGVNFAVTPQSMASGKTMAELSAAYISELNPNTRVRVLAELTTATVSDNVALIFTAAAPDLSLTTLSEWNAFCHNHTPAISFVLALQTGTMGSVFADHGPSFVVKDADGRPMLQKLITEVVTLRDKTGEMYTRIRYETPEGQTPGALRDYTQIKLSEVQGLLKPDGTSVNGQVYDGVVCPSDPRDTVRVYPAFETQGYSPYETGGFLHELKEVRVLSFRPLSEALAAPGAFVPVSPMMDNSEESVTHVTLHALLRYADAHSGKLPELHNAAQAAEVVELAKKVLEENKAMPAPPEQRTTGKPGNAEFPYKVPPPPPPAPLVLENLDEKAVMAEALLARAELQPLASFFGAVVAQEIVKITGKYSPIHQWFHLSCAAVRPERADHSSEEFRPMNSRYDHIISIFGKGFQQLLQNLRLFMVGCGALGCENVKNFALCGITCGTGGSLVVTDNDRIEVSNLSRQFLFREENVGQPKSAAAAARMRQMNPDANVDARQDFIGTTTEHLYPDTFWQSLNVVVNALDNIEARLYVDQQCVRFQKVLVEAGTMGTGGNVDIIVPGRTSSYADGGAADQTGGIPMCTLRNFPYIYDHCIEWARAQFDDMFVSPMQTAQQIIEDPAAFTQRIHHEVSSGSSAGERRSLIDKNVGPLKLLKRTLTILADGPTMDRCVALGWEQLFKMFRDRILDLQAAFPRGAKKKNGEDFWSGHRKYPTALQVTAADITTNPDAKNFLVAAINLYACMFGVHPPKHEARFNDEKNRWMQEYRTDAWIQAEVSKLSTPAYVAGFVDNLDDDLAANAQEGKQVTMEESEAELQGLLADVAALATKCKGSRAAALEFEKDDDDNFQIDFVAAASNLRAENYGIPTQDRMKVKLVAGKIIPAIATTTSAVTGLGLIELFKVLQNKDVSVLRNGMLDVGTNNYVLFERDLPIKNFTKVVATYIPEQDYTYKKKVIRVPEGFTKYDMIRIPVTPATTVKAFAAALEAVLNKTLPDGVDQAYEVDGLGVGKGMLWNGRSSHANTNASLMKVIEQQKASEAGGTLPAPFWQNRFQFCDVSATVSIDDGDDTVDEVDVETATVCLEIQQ
# [3] = biological target: AMP-activated protein kinase, AMPK (Homo sapiens) (UniProt P54646+O43741+P54619+Q9UGJ0+Q9Y478+Q13131+Q9UGI9); experiment: AMP-dependent Kinase enzyme assay. An in vitro enzyme assay that detects ADP turnover that is directly proportional to AMPK activity. This uses naive AMPK that is activated during the assay with MK-8722; type: functional; details: 30 µM
# [4] = biological target: Sialic acid-binding Ig-like lectin 9 (Homo sapiens) (UniProt Q9Y336); experiment: Hs-Siglec9 ALPHAscreen SOP 20170721; details: 10 µM
# [5] = system: Trypanosoma cruzi; experiment: Trypanosoma cruzi phosphomannomutase and mannose-1-phosphate guanylyltransferase assay; type: functional; details: 10 µM
# [6] = biological target: T2, Arginase-2, mitochondrial (Homo sapiens) (UniProt P78540); experiment: in vitro enzyme assay to detect the production of urea directly proportional to the activity of Arginase II; type: functional; details: 33.3 µM; further: in the data most compounds retested in dose-response had high values
# T2 sequence (whole entry): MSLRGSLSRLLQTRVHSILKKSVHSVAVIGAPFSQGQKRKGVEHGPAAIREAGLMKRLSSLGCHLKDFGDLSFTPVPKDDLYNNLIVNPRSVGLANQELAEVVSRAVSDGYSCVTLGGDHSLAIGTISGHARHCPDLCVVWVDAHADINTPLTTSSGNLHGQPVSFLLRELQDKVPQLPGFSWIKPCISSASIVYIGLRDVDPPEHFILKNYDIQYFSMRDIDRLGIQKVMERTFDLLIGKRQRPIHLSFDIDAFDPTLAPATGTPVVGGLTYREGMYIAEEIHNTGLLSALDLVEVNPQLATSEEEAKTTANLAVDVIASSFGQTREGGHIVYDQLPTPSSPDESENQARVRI
# [7] = biological target: T3, Proteasome subunit beta (Trypanosoma cruzi) (UniProt O96673); experiment: Trypanosoma cruzi proteasome chymotrypsin-like activity (TcProtChymo) assay.; further: in the data most compounds retested in dose-response had high values; type: functional; details: 9.37 µM
# T3 sequence (whole entry): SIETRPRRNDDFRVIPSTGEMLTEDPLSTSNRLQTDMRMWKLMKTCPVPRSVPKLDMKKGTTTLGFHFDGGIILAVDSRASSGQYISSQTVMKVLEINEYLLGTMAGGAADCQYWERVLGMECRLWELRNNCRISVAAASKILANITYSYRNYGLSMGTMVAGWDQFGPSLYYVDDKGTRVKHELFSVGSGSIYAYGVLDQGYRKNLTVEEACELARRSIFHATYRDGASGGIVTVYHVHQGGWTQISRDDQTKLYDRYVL
# [8] = species on record: Homo sapiens; experiment: To identify inhibition of the IFN signalling (Jak-Stat) pathway via expression of an eGFP reporter gene under the control of an IFN-stimulated response element (ISRE) containing MxA promoter.; type: functional; details: 30 µM
# [9] = biological target: T4, Tyrosyl-tRNA synthetase, putative (Trypanosoma cruzi (strain CL Brener)) (UniProt Q4DSP6); experiment: Trypanosoma cruzi tyrosyl tRNA synthetase (TcYRS) _High Tyrosine SOP; type: functional; details: 30 µM; further: in the data most compounds retested in dose-response had high values
# T4 sequence (whole entry): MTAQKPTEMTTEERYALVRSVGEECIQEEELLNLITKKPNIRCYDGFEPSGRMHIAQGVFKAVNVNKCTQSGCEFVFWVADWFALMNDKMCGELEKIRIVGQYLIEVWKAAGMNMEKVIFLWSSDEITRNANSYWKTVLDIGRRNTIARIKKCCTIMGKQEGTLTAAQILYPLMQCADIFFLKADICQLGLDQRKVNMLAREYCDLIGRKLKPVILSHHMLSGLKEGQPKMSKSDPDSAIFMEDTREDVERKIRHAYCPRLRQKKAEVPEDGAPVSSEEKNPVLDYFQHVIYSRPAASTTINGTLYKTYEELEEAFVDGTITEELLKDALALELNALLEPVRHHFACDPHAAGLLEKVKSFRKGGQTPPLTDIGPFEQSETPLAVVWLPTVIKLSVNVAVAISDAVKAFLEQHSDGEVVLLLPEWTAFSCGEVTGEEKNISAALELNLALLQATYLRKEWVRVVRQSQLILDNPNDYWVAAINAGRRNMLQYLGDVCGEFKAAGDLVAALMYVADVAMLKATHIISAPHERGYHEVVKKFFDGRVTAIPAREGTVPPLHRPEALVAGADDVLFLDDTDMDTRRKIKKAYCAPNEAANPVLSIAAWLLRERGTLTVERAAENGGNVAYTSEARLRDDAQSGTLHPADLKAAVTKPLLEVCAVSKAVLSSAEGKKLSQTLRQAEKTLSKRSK
# [10] = biological target: T4, Tyrosyl-tRNA synthetase, putative (Trypanosoma cruzi (strain CL Brener)); experiment: Trypanosoma cruzi tyrosyl tRNA synthetase (TcYRS) SOP; type: functional; details: 30 µM
# [11] = biological target: Chromo domain-containing protein 1 (Saccharomyces cerevisiae (strain ATCC 204508 / S288c) (Baker's yeast)) (UniProt P32657); experiment: ScCHD-1 Enzyme Inhibition Assay; type: functional; details: 30 µM; further: in the data most compounds retested in dose-response had high values
# Chromo domain-containing protein 1 (Saccharomyces cerevisiae (strain ATCC 204508 / S288c) (Baker's yeast)), sequence (P32657 whole entry, the tested form may be a part): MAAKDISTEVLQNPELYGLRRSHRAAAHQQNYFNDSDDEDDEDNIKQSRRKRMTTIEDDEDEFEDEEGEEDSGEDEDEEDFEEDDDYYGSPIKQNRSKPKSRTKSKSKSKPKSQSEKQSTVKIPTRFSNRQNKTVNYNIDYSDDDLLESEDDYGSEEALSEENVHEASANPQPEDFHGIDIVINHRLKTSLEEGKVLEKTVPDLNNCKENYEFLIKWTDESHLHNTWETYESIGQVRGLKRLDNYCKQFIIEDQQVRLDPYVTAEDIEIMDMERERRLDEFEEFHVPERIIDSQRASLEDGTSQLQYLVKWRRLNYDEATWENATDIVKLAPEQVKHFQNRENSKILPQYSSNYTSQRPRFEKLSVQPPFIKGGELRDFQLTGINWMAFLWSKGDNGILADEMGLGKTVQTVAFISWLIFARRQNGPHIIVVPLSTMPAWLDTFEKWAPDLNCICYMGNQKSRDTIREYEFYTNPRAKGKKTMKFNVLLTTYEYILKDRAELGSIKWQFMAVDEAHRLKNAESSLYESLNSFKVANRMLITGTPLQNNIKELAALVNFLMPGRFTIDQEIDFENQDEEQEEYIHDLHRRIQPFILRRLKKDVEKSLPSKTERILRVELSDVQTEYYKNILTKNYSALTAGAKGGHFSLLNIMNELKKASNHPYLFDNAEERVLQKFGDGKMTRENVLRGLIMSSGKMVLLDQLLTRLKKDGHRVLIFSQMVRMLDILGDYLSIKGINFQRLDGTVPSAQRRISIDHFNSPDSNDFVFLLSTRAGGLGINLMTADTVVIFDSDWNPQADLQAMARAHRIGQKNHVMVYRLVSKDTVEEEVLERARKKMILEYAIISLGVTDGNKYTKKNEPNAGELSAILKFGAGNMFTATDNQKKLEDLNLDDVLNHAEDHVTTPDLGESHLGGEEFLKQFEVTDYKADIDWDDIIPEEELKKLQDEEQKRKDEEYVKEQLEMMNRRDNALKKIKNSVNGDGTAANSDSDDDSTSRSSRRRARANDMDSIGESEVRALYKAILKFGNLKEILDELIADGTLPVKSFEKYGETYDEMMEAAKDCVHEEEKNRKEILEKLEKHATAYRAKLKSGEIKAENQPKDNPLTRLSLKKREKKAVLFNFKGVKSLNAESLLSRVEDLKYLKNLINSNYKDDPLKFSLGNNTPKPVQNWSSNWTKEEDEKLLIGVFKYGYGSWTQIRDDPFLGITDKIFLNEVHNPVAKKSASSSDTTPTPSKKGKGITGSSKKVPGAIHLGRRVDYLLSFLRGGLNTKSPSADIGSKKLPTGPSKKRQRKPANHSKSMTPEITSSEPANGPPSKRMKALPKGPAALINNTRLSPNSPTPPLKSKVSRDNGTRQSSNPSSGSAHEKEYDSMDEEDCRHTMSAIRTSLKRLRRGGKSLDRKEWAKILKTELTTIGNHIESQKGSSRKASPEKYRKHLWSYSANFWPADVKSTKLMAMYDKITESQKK
# Sialic acid-binding Ig-like lectin 9 (Homo sapiens), sequence (Q9Y336 whole entry): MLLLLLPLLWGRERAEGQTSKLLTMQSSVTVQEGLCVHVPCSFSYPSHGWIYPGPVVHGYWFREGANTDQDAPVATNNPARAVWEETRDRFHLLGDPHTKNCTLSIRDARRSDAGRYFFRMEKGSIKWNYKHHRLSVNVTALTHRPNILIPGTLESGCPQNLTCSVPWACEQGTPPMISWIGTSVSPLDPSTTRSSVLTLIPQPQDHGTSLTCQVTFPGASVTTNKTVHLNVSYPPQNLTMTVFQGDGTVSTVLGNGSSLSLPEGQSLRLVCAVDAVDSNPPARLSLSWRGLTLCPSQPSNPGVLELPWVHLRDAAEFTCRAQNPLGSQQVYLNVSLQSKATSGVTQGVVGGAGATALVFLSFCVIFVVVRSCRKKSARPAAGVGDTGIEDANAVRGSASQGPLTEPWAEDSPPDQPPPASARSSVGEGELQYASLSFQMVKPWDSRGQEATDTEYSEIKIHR
# Protein translocase subunit SecA (Escherichia coli (strain K12)), sequence (P10408 whole entry): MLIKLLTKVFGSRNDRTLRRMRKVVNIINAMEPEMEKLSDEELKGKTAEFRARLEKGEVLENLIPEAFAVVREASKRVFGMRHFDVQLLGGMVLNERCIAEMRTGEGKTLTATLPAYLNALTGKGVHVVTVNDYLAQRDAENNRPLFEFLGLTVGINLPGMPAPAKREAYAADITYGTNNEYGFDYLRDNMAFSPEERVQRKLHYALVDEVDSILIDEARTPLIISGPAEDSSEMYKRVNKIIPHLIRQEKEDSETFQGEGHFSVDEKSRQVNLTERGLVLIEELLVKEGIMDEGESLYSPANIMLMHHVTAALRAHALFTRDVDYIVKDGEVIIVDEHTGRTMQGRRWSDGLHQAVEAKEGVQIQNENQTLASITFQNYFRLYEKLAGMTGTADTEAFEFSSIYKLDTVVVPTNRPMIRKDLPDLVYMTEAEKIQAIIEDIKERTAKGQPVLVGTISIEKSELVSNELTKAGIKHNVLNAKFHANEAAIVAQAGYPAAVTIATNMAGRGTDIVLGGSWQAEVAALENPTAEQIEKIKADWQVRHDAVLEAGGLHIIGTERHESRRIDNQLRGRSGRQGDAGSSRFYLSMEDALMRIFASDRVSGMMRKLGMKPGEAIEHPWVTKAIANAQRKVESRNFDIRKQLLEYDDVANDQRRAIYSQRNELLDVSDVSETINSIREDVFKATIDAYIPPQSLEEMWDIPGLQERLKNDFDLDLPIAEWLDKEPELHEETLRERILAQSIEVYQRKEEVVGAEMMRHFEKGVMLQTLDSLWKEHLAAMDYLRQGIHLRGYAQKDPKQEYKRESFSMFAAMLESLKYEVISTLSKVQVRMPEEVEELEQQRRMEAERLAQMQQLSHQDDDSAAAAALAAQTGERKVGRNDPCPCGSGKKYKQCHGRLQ
Compound,Percent Effect [1],Percent Effect [2],Percent Effect [3],Percent Effect [4],Percent Effect [5],Percent Effect [6],Percent Effect [7],Percent Effect [8],Percent Effect [9],Percent Effect [10],Percent Effect [11]
CN(C)CCN1CCC2(CC1)CN(c1cccnc1)C(=O)CO2,-2.58%,10.8%,0.668%,-8.57%,-5.18%,2.23%,24.4%,12.1%,4.32%,10.3%,-2.65%
O=C1O[C@@H]2CN(Cc3cccc(F)c3)C[C@@H]2N1CCCN1CCOCC1,-1.1%,10.7%,4.3%,9.62%,2.82%,12.5%,21.3%,9.55%,3.83%,21%,-10.6%
CC(=O)Nc1c(C)cnn1Cc1cc(F)ccc1F,-3.16%,0%,0.653%,2.06%,-3.99%,1.56%,2.09%,12.2%,2.73%,6.17%,-0.196%
Cc1nnc2n1CCN(Cc1csc(-c3ccc(F)cc3)n1)C2,-4.19%,5.41%,-2.56%,4.19%,8.26%,-4.62%,5.75%,4.35%,3.96%,15.8%,-6.22%
Cn1cnnc1S(=O)(=O)C1CCN(S(=O)(=O)c2ccc(F)c(Cl)c2)CC1,-0.452%,-5.48%,9.53%,-2.11%,-1.37%,1.36%,7.1%,8.21%,-1.07%,0%,-1.74%
Cc1n[nH]c(C)c1NC(=O)CN1CCOC(Cn2cccn2)C1 (configuration not stated),-4.71%,2.6%,7.29%,-4.25%,6.95%,-4%,8.16%,10.5%,3.81%,9.41%,-16.3%
CCOC(=O)CN1CCC(C(=O)c2cc(F)ccc2F)CC1,-9.27%,-5.26%,-10.9%,11.4%,12.4%,-1.53%,4.01%,2.26%,5.39%,7.32%,-11.5%
O=C(CCNc1ncccn1)N1CCCC(n2ccnc2)C1 (configuration not stated),-7.87%,6.33%,7.8%,-0.356%,-2.77%,0.645%,9.78%,12%,8.33%,15.2%,-20.9%
CCCN(C(=O)c1ccccn1)c1nc2c(s1)CCc1c-2cnn1C,3.44%,60.8%,-62.8%,3.48%,0.988%,15.6%,17.5%,32.7%,-6.45%,-6.49%,-6.45%
CN(C)CCO[C@@H]1CC[C@H]2[C@H]1OCCN2C(=O)COc1ccccc1,-2.92%,0%,-3.78%,3.69%,-0.88%,-27.1%,17.7%,8.7%,-1.08%,0%,1.68%
COCc1cccc(C(=O)N2CCCCC2c2nccs2)c1 (configuration not stated),-2.42%,-2.7%,-6.81%,-4.58%,5.75%,2.81%,7.75%,-4.26%,3.45%,3.7%,-4.87%
CN(C)CC(=O)N1Cc2nc(C(=O)NCc3ccncc3)oc2C1,-0.101%,13.3%,-4.75%,4%,3.86%,-49.3%,14.4%,-9.53%,0%,20%,-6.75%
COc1cccc(C2CC(=O)Nc3nc(N)sc32)c1OC (configuration not stated),70.6%,26.3%,-56.4%,-2.19%,7.3%,21.3%,10.3%,-3.92%,-4.25%,-36.4%,-8.65%
Cc1nc(CNCC2CCCN2c2cccnn2)cs1 (configuration not stated),-2.04%,-2.63%,1.93%,0.202%,-3.38%,6.51%,-1.84%,14.7%,2.45%,0%,4.5%
Cc1ncnc2c1CCN(Cc1ccc3c(c1)OCO3)CC2,-2.54%,13.7%,-1.53%,8.83%,3.97%,1.2%,6.08%,-10.2%,3.12%,11.1%,-2.7%
CCCc1cc(=O)n(CC(N)=O)c(-n2nc(C)cc2C)n1,-1.73%,7.79%,7.17%,-1.59%,2.46%,-4.52%,10.1%,32%,3.17%,11.5%,-9.6%
c1coc(-c2noc(CN3CCCC(Cn4cncn4)C3)n2)c1 (configuration not stated),-6.64%,7.59%,-3.53%,4.26%,6.14%,-3.04%,2.05%,3.63%,-1.48%,11.4%,-5.56%
Cc1ccc(CNC2CCN(CCc3ccncc3)CC2)cc1C,-4.25%,-5.41%,-4.58%,7.82%,5.47%,18.8%,5.5%,-6.77%,2.97%,8.54%,29.8%
CCN1CCN(CC(O)c2ccc(F)cc2)CC1 (configuration not stated),-4.5%,2.7%,-2.92%,3.74%,-2.92%,-0.401%,3.96%,3.68%,5.42%,13.6%,-6.3%
CCOCCCNC(=O)c1nn(CC)cc1Cl,-0.389%,14.7%,-2.38%,-8.09%,3.14%,-8.28%,12.8%,18.8%,5.29%,12.8%,-10.4%
COCCN1CCN(Cc2noc(C3CC3)n2)CC1C (configuration not stated),0.0669%,22.8%,-4.5%,-13.4%,-3.87%,1.14%,10.7%,-0.744%,1.48%,11.4%,-3.63%
Cc1ccc(NC2CCN(C(=O)c3ccc(Cl)o3)CC2)nn1,-6.79%,0%,5.42%,-2.43%,-6.01%,1.15%,17.4%,24.5%,0.49%,-7.32%,4.23%
